Assay results from PubChem BioAssay (EPA / NIEHS).
Records with an inconclusive call do not appear. Active and inactive are the calls of the source. The calls were made as follows, unless noted: active = hit-call score of the fitted dose curve at least 0.9, where 1 is the maximum; inactive = score below 0.9.

Columns and labels:
[1] = ATG_TCF_b_cat_CIS: Attagene CIS-FACTORIAL HepG2 Assay for human T-Cell-Factor with beta-catenin (TCF/b-cat) (AID 2282965); settings: HepG2 TCF/beta-catenin cis-reporter transcription, actives raise or lower the signal
Outline: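 Endogenous TCF/LEF activity read as reporter transcript level via RT-PCR and capillary electrophoresis fluorescence in transfected HepG2, 24 h exposure; gain or loss of signal fitted against DMSO controls.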

[2] = ATG_TAL_CIS: Attagene CIS-FACTORIAL HepG2 Assay for human TAL Basal Promoter (AID 2282966); settings: HepG2 Attagene cis-factorial TAL promoter reporter; actives raise or lower the signal;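 also: background control endpoint measuring basal TAL promoter reporter mRNA not a specific factor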
Outline: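 Fluorescence of labelled reporter cDNA fragments, resolved by capillary electrophoresis, gave the readout. Human HepG2 liver cells carried transiently transfected cis-element reporter units and were treated for 24 hours; activity was fitted bidirectionally against DMSO.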

[3] = ATG_TGFb_CIS: Attagene CIS-FACTORIAL HepG2 Assay for human Transforming Growth Factor (TGF) (AID 2282967); settings: HepG2 Attagene CIS TGFb reporter, mRNA transcription; actives raise or lower the signal
Outline: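 Cells were dosed for 24 hours, after which total RNA was reverse-transcribed and reporter sequences amplified, labeled and sized by capillary electrophoresis. Activity was fitted in both directions against DMSO.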

[4] = ATG_VDRE_CIS: Attagene CIS-FACTORIAL HepG2 Assay for human Vitamin D Receptor Element (VDRE) (AID 2282968); settings: HepG2 VDRE cis-reporter transcription, actives raise or lower the signal
Outline: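 Reporter mRNA induction, quantified by capillary electrophoresis of fluorescently labelled RT-PCR products, was read 24 h after dosing HepG2 cells carrying transiently transfected cis-regulated reporter units; gain or loss relative to DMSO.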

[5] = biological target: Estrogen receptor (Homo sapiens) (UniProt P03372); assay: ATG_ERa_TRANS: Attagene TRANS-FACTORIAL HepG2 Assay for human Estrogen Receptor alpha (ERa) (AID 2282970; active = hit-call score of the fitted dose curve at least 0.9, where 1 is the maximum); settings: HepG2 Attagene TRANS ERa GAL4 reporter, mRNA
Outline: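 Human liver HepG2, transient transfection of multiple GAL4-UAS reporter units; TRANS format (exogenous NR-Gal4 chimera). 24 h dosing. Readout: reporter mRNA, RT-PCR, 6-FAM primer extension, HpaI digest, capillary electrophoresis. Positive direction vs DMSO.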

[6] = biological target: X-box-binding protein 1 (Homo sapiens) (UniProt P17861); assay: ATG_Xbp1_CIS: Attagene CIS-FACTORIAL HepG2 Assay for human X-box Binding Protein 1 (XBP1) (AID 2282972); settings: HepG2 XBP1 cis-element reporter, Attagene multiplex; actives raise or lower the signal
Outline: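 After a 24-hour chemical exposure of HepG2 cells carrying cis-regulated reporters, reporter mRNA levels are assessed. Quantification uses RT-PCR, 6-FAM labelling and capillary electrophoresis. Gain- or loss-of-signal is fitted against DMSO.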

[7] = biological target: Bile acid receptor (Homo sapiens) (UniProt Q96RI1); assay: ATG_FXR_TRANS: Attagene TRANS-FACTORIAL HepG2 Assay for Farnesoid X Receptor (FXR) (AID 2282979; active = hit-call score of the fitted dose curve at least 0.9, where 1 is the maximum;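 also: hits raise reporter mRNA above DMSO so AC50 marks FXR activation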); settings: HepG2 Attagene TRANS FXR-GAL4 reporter transcription
Outline: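 Transient transfection of HepG2 with multiplexed GAL4-UAS reporter units; exogenous FXR-GAL4 chimera. Dose 24 h → TriZol RNA → oligo(dT) RT → PCR, 6-FAM primer extension, HpaI cut → CE. Gain vs DMSO.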

[8] = biological target: Oxysterols receptor LXR-alpha (Homo sapiens) (UniProt Q13133); assay: ATG_LXRa_TRANS: Attagene TRANS-FACTORIAL HepG2 Assay for human Liver X Receptor alpha (LXRa) (AID 2282980; active = hit-call score of the fitted dose curve at least 0.9, where 1 is the maximum); settings: HepG2 Attagene TRANS reporter, LXRa transactivation
Outline: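 Transfect HepG2 with GAL4-UAS multiplex reporter constructs (TRANS format, chimeric receptor-GAL4); treat 24 h; extract RNA, reverse-transcribe, PCR-amplify, FAM-label, HpaI-digest; resolve fragments by capillary electrophoresis. Upward response vs DMSO.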

[9] = biological target: Hepatocyte nuclear factor 4-alpha (Homo sapiens) (UniProt P41235); assay: ATG_HNF4a_TRANS: Attagene TRANS-FACTORIAL HepG2 Assay for human Hepatocyte Nuclear Factor 4 alpha (HNF4a) (AID 2282982; active = hit-call score of the fitted dose curve at least 0.9, where 1 is the maximum); settings: HepG2 HNF4a transactivation reporter, mRNA readout
Outline: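 Readout is fluorescent reporter-transcript fragments resolved by capillary electrophoresis after RT-PCR from HepG2 cells dosed for 24 h. Cells carried transfected GAL4-UAS reporter constructs measuring exogenous NR-GAL4 chimera activity; DMSO served as baseline.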

[10] = ATG_M_06_TRANS: Attagene TRANS-FACTORIAL HepG2 Assay for M06 Transcription Factor (Internal Marker) (AID 2282983; active = hit-call score of the fitted dose curve at least 0.9, where 1 is the maximum); settings: HepG2 Attagene TRANS M06 internal marker reporter
Outline: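 Transfect HepG2 with MRTUs → dose compounds 24 h → isolate RNA, oligo(dT) RT → PCR with reporter primers → 6-FAM primer extension → HpaI digest → CE fragment analysis. Positive direction vs DMSO.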

[11] = ATG_M_32_TRANS: Attagene TRANS-FACTORIAL HepG2 Assay for M32 Transcription Factor (Internal Marker) (AID 2282984; active = hit-call score of the fitted dose curve at least 0.9, where 1 is the maximum;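 also: transcript level of a background control reporter unit measured by RT-PCR and capillary electrophoresis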); settings: HepG2 Attagene TRANS M32 internal marker reporter
Outline: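 Measures reporter mRNA induction in human HepG2 liver cells after 24 h chemical treatment. Transcripts from transiently transfected GAL4-UAS reporter units are amplified, fluorescently labelled and sized by capillary electrophoresis; gain of signal relative to DMSO.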

[12] = biological target: Transcriptional activator Myb (Homo sapiens) (UniProt P10242); assay: ATG_Myb_CIS: Attagene CIS-FACTORIAL HepG2 Assay for human Myeloblastosis (Myb) Proto-Oncogene Transcription Factor (AID 2282986); settings: HepG2 Attagene CIS-FACTORIAL Myb reporter transcription; actives raise or lower the signal
Outline: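 HepG2 cells were transiently transfected with cis-regulated multiple reporter transcription units reflecting endogenous Myb activity, then exposed to compound for 24 hours. Reporter mRNA was measured by RT-PCR with capillary electrophoresis; bidirectional fitting versus DMSO baseline.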

[13] = biological target: Glucocorticoid receptor (Homo sapiens) (UniProt P04150); assay: ATG_GR_TRANS: Attagene TRANS-FACTORIAL HepG2 Assay for human Glucocorticoid Receptor (GR) (AID 2282978; active = hit-call score of the fitted dose curve at least 0.9, where 1 is the maximum;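 also: activators score as hits since higher reporter transcript over DMSO is fitted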); settings: HepG2 Attagene TRANS GR reporter, mRNA transcription
Outline: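 HepG2 cells transiently transfected with multiplexed reporter units in which chimeric NR-GAL4 proteins drive GAL4-UAS reporters; 24 h compound exposure. Reporter mRNA measured by RT-PCR, 6-FAM labelling, HpaI digestion and capillary electrophoresis; gain-of-signal fitted versus DMSO.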

[14] = biological target: Nuclear receptor subfamily 4 group A member 2 (Homo sapiens) (UniProt P43354); assay: ATG_NURR1_TRANS: Attagene TRANS-FACTORIAL HepG2 Assay for human Nuclear Receptor Related Protein 1 (NURR1) (AID 2282985; active = hit-call score of the fitted dose curve at least 0.9, where 1 is the maximum); settings: HepG2 Attagene TRANS reporter, mRNA readout
Outline: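 Transient transfection of HepG2, human liver cells, with multiple GAL4-UAS reporter transcription units. Cells dosed 24 h, RNA isolated, reverse-transcribed, PCR-amplified, FAM-labelled, HpaI-digested, sized by capillary electrophoresis. DMSO served as negative control.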

[15] = biological target: Steroid hormone receptor ERR1 (Homo sapiens) (UniProt P11474); assay: ATG_ERRa_TRANS: Attagene TRANS-FACTORIAL HepG2 Assay for human Estrogen-Related Receptor alpha (ERRa) (AID 2282971; active = hit-call score of the fitted dose curve at least 0.9, where 1 is the maximum); settings: HepG2 Attagene TRANS reporter, ERRa transactivation
Outline: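 Reporter transcript induction was quantified by RT-PCR and capillary electrophoresis of FAM-labelled, HpaI-cut products after 24 h treatment of HepG2 cells carrying transiently transfected GAL4-UAS reporter units and an exogenous ERRa-Gal4 fusion; activity scored as increase over DMSO.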

[16] = ATG_M_19_TRANS: Attagene TRANS-FACTORIAL HepG2 Assay for M19 Transcription Factor (Internal Marker) (AID 2282974; active = hit-call score of the fitted dose curve at least 0.9, where 1 is the maximum); settings: HepG2 Attagene TRANS-FACTORIAL M19 internal marker reporter
Outline: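 HepG2 cells transiently transfected with multiple GAL4-UAS reporter transcription units were exposed to chemicals for 24 h. Reporter mRNA was read by RT-PCR, 6-FAM primer extension, HpaI digestion and capillary electrophoresis; gain of signal fitted relative to DMSO.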

[17] = biological target: Estrogen-related receptor gamma (Homo sapiens) (UniProt P62508); assay: ATG_ERRg_TRANS: Attagene TRANS-FACTORIAL HepG2 Assay for human Estrogen-Related Receptor gamma (ERRg) (AID 2282977; active = hit-call score of the fitted dose curve at least 0.9, where 1 is the maximum;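 also: hits increase reporter signal over DMSO so potencies reflect activators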); settings: HepG2 Attagene TRANS reporter, ERRg transactivation
Outline: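 Transfect HepG2 with multiple GAL4-UAS reporter transcription units; dose chemicals 24 h; isolate RNA, reverse-transcribe with oligo(dT), PCR-amplify, label with 6-FAM, digest with HpaI; size fragments by capillary electrophoresis. DMSO serves as negative control.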

[18] = ATG_GAL4_TRANS: Attagene TRANS-FACTORIAL HepG2 Assay for GAL4 (Internal Marker) (AID 2282976; active = hit-call score of the fitted dose curve at least 0.9, where 1 is the maximum); settings: HepG2 Attagene TRANS GAL4 internal marker reporter
Outline: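 First, HepG2 cells were transfected with reporter units under GAL4-UAS control. Next, they were treated with chemical for 24 h. Finally, RNA was reverse-transcribed, PCR-amplified, FAM-labelled and resolved by capillary electrophoresis, with induction scored against DMSO.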

[19] = biological target: Oxysterols receptor LXR-beta (Homo sapiens) (UniProt P55055); assay: ATG_LXRb_TRANS: Attagene TRANS-FACTORIAL HepG2 Assay for human Liver X Receptor beta (LXRb) (AID 2282981; active = hit-call score of the fitted dose curve at least 0.9, where 1 is the maximum); settings: HepG2 Attagene TRANS GAL4-LXRb reporter, mRNA
Outline: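 Transient transfection HepG2 (multiplexed RTUs, GAL4-UAS); NR-Gal4 chimera; 24 h exposure; RNA → RT-PCR → 6-FAM primer extension → HpaI → CE; increase vs DMSO.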

Measured: AC50

Sequence of Glucocorticoid receptor (Homo sapiens) (P04150 whole entry, looked up, the tested form may be a part): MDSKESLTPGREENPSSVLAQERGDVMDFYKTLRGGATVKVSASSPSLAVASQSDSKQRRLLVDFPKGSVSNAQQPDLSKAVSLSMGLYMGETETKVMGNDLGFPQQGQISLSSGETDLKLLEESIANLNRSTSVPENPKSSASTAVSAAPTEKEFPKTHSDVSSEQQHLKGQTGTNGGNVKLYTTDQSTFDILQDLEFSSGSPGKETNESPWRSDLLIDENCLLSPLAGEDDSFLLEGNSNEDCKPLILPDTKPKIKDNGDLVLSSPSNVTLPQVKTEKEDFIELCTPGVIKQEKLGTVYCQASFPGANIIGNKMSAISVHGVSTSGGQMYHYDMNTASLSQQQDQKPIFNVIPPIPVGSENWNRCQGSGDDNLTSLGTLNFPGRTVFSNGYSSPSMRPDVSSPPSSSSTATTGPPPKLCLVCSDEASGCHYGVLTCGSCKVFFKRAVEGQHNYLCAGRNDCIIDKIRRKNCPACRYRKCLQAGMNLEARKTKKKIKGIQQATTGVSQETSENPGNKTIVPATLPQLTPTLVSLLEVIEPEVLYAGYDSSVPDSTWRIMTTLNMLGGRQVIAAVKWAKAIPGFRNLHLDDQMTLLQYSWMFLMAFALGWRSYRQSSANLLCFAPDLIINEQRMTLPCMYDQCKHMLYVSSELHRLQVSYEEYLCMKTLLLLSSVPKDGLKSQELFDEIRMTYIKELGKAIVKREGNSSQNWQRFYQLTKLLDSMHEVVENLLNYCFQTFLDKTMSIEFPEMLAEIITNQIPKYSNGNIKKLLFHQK
Sequence of Bile acid receptor (Homo sapiens) (Q96RI1 whole entry, looked up, the tested form may be a part): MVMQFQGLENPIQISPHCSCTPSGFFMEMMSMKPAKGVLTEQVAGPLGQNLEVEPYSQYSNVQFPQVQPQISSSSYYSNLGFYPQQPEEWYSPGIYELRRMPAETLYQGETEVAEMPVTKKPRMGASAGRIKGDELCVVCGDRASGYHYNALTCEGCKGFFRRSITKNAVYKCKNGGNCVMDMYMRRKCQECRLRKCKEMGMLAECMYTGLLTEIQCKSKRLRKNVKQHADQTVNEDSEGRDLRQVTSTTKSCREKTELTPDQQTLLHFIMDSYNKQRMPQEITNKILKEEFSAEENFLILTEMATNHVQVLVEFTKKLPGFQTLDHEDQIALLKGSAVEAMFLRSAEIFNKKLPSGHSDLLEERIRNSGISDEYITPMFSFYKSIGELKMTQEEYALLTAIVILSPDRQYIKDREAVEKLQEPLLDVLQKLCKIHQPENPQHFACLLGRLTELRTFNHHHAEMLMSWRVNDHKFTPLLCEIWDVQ
Sequence of Hepatocyte nuclear factor 4-alpha (Homo sapiens) (P41235 whole entry, looked up, the tested form may be a part): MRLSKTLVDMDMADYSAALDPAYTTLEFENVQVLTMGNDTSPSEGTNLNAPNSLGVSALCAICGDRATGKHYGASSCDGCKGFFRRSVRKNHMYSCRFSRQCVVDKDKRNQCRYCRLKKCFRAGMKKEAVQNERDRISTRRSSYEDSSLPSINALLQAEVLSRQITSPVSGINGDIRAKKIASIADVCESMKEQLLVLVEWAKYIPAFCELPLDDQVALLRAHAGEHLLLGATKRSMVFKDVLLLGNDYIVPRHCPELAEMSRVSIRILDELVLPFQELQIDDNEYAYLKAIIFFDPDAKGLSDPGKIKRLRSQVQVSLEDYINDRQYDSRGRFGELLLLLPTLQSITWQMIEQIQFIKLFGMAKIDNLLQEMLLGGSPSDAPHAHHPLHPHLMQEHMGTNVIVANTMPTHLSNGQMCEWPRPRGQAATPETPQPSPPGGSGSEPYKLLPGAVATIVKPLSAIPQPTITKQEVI
Sequence of Nuclear receptor subfamily 4 group A member 2 (Homo sapiens) (P43354 whole entry, looked up, the tested form may be a part): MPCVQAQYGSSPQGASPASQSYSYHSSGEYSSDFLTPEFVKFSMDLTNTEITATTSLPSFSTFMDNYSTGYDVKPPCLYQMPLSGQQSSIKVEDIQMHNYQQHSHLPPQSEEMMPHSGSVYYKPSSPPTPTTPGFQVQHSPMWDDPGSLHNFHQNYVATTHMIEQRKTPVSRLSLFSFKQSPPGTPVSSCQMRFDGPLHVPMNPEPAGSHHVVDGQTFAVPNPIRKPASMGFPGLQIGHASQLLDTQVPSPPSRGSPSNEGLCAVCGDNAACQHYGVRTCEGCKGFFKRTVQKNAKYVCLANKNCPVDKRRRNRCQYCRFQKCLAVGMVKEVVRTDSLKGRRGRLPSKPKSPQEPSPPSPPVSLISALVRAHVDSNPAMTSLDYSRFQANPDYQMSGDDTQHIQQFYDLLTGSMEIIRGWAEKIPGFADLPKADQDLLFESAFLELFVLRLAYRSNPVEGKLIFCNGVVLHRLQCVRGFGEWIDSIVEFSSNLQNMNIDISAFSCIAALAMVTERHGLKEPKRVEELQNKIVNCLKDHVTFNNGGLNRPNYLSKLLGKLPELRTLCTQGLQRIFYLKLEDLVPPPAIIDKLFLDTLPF
Sequence of Oxysterols receptor LXR-beta (Homo sapiens) (P55055 whole entry, looked up, the tested form may be a part): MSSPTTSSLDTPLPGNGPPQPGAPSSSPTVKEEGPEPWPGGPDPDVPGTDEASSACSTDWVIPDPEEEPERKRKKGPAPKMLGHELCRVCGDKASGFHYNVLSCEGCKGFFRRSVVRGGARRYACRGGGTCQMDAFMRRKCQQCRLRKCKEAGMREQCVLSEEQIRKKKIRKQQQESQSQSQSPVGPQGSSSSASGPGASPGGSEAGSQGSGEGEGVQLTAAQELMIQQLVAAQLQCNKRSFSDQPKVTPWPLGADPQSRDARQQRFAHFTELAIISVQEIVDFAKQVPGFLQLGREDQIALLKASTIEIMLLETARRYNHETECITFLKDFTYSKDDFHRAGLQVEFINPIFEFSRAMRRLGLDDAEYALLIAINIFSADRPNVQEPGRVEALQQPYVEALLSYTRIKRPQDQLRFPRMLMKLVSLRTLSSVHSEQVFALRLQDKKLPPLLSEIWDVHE
Sequence of Steroid hormone receptor ERR1 (Homo sapiens) (P11474 whole entry, looked up, the tested form may be a part): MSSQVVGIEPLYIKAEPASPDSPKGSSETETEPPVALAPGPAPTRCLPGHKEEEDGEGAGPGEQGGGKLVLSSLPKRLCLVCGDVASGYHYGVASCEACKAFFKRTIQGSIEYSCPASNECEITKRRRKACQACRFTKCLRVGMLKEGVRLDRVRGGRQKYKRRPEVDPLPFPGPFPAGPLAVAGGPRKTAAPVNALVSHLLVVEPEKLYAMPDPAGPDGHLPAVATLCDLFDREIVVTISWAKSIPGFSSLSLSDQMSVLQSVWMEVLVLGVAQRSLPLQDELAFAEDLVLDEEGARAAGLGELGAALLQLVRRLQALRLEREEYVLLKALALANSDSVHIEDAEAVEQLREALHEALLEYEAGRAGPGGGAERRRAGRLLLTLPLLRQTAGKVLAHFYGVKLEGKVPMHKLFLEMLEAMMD
Sequence of Transcriptional activator Myb (Homo sapiens) (P10242 whole entry, looked up): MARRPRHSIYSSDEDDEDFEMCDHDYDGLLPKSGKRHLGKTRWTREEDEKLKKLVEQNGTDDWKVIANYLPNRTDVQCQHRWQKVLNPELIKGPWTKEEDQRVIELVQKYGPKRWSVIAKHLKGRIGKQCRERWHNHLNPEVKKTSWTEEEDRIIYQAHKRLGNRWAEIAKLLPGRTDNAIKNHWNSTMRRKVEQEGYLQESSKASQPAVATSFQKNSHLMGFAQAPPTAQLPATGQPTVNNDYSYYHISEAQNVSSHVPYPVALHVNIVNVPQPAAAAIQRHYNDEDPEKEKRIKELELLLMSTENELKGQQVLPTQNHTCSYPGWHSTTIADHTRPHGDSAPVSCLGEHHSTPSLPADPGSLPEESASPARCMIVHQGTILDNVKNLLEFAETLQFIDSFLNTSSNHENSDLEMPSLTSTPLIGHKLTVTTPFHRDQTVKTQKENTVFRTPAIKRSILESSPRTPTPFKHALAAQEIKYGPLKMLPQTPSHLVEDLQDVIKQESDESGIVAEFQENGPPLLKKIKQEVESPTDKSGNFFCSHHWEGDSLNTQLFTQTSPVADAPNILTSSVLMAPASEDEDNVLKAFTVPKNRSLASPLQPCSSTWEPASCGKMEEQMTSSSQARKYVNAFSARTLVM
Sequence of Oxysterols receptor LXR-alpha (Homo sapiens) (Q13133 whole entry, looked up, the tested form may be a part): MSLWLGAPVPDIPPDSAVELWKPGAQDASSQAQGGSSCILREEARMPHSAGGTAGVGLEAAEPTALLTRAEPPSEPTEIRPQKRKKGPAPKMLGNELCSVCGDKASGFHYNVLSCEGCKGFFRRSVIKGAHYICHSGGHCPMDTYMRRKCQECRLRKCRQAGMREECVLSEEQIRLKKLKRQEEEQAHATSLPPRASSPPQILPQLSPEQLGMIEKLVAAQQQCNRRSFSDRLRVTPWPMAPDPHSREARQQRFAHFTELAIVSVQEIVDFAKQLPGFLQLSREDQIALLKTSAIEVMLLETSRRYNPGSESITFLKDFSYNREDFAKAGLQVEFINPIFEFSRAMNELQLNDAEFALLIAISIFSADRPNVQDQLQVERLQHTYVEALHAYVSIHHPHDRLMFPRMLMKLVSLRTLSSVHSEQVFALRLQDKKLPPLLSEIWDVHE
Sequence of X-box-binding protein 1 (Homo sapiens) (P17861 whole entry, looked up): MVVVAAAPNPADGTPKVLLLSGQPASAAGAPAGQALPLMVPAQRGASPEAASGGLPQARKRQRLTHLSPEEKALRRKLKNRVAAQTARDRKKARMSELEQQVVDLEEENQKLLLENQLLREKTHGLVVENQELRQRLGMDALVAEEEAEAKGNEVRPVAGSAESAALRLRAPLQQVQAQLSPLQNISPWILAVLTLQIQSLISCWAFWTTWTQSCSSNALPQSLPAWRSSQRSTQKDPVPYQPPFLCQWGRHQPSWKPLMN

CCc1cccc(O)c1
active: [4] 49.3 µM
not listed: [13] | [14] | [15] | [16] | [17] | [18] | [19]
inactive: all other assays above

C1=COCCC1
not listed: [7] | [9] | [15] | [16] | [17] | [18] | [19]
inactive: all other assays above

CCCCCCCCCC(=O)OCC
inactive: [1] | [2] | [3] | [5] | [6] | [10] | [14] | [12]
active: [4] 44.1 µM

C=CC(O)CCCCC (configuration not stated)
active: [1] 27 µM | [4] 48.4 µM | [6] 48.1 µM
inactive: [2] | [3] | [15] | [7] | [9] | [10] | [12]

O=C(O)CS
not listed: [5] | [7] | [8] | [11] | [18] | [19]
inactive: all other assays above

C=CCCCCCCCCC(=O)OCC
active: [3] 0.332 µM
not listed: [5] | [7] | [9] | [13] | [16] | [17] | [19]
inactive: all other assays above

C1COCO1
not listed: [5] | [7] | [9] | [13] | [14] | [16] | [18]
inactive: all other assays above

CC1=CCC(C(C)(C)O)CC1 (configuration not stated)
inactive: [1] | [2] | [3] | [4] | [5] | [6] | [7] | [10] | [14] | [12]

CCCCCCCCCCCCCCCCCC(=O)OCCCCCCCCCCCCCC(C)C
not listed: [7] | [11] | [14] | [15] | [16] | [17]
inactive: all other assays above

CCOC(=O)COC(=O)c1ccccc1C(=O)OCC
inactive: [1] | [2] | [3] | [4] | [5] | [6] | [9] | [10] | [12]

CC(C)COC(=O)c1ccccc1
inactive: [1] | [2] | [3] | [4] | [5] | [6] | [19] | [9] | [10] | [12]
